What is called inhibition is the drop in the measured response relative to a control, in per cent.

This is an account of results in PubChem BioAssay.

Assay [1] is described as follows: rapamycin-like changes in RPL19A-GFP expression – cell-based, S. cerevisiae, multiplex flow cytometry, primary screen (AID 1862; in the data active = percent of DMSO control GFP below about 86%;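 also: lower values mimic rapamycin by blocking the RPL19A rise seen in DMSO cells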). Conditions: S. cerevisiae RPL19A-GFP strain, flow cytometry fluorescence, 3 h; at 10 µM; stronger effect = lower value.
A short description of assay [2]: TOR pathway GLN3 branch reporter MEP2-GFP changes – S. cerevisiae, multiplex flow cytometry, primary screen (AID 1867;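 active = GFP response, as percent of the DMSO control, above the screen-wide mean plus 3 SD, about 139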;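 also: median GFP channel fluorescence of barcode-gated MEP2-GFP cells measured by flow cytometry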). Conditions: S. cerevisiae MEP2-GFP strain, 3 h, at 10 µM, stronger effect = higher value. (In general: Flow cytometry measures light scatter and fluorescence of single cells or particles in a stream.)
Assay [3] in a line: TOR pathway RTG branch CIT2 reporter changes – S. cerevisiae, GFP fusion, multiplex flow cytometry, primary screen (AID 1870;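 active = percent response above a set limit, the screen-wide mean plus 3 SD, cut at about 130% in these data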;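 also: barcoded CIT2-GFP strain pooled with four other GFP strains with rapamycin as positive control; median GFP fluorescence per well over plate mean of DMSO wells so 100% = DMSO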). Particulars: S. cerevisiae CIT2-GFP expression, 3 h, at 10 µM, stronger effect = higher value.
The nature of assay [4]: TOR pathway LAP4-GFP level changes – S. cerevisiae, multiplex flow cytometry, primary screen (AID 1873;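 active = GFP signal, as percent of the solvent control, above the screen mean plus 3 SD, about 149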). Conditions: S. cerevisiae LAP4-GFP expression, 3 h, at 10 µM, stronger effect = higher value.
Assay [5] is described as follows: yeast AGP1-GFP level changes, GLN3 branch – cell-based, multiplex flow cytometry, S. cerevisiae, primary screen (AID 1887;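 active = GFP signal above the screen-wide mean plus 3 SD, that is over about 124.5% of the solvent control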;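 also: AGP1-GFP fusion strain of S. cerevisiae within a five-strain barcoded multiplex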). Particulars: 3 h, at 10 µM, stronger effect = higher value.
Assay [6] can be described thus: reduced mouse 2C T cell binding to pMHC/ICAM-1 vesicles – MLPCN validation set, flow cytometry, LFA-1/ICAM-1 modulator project, pilot screen (AID 2523;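 active = response below a set limit, under 55% cells CD8-positive and vesicle-bound, and CD8 cells' 90th-percentile brightness under 279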;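 as to vesicle binding response: mean PE anti-B7-1 fluorescence of CD8+ cells relative to row control; 100% = QL9-loaded vesicles with DMSO vehicle in the same plate row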). Conditions: 2C mouse CD8+ T cells, at 7 µM, stronger effect = lower value; double positive events: measured here: CD8+/vesicle+ event percentage.
In assay [7] the target is Integrin beta-1 (Homo sapiens) + Integrin alpha-4 (Homo sapiens) (UniProt P13612+P05556). Description: alpha4beta1 integrin LIBS antibody binding reduction – U937 cells, HUTS-21 mAb, flow cytometry, validation set, VLA-4 allosteric modulator project, pilot screen (AID 2674;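 active = inhibition above 50%, about 3 SD of the validation set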;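 also: antibody binding induced by the VLA-4 ligand LDV present at three times its Kd; 0% = LDV ligand with antibody and no compound and 100% = antibody without LDV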). Conditions: HUTS-21 LIBS mAb binding, at 6.7 µM, stronger effect = higher value.
Sequence of Integrin beta-1 (Homo sapiens) + Integrin alpha-4 (Homo sapiens) (P05556 whole entry, looked up): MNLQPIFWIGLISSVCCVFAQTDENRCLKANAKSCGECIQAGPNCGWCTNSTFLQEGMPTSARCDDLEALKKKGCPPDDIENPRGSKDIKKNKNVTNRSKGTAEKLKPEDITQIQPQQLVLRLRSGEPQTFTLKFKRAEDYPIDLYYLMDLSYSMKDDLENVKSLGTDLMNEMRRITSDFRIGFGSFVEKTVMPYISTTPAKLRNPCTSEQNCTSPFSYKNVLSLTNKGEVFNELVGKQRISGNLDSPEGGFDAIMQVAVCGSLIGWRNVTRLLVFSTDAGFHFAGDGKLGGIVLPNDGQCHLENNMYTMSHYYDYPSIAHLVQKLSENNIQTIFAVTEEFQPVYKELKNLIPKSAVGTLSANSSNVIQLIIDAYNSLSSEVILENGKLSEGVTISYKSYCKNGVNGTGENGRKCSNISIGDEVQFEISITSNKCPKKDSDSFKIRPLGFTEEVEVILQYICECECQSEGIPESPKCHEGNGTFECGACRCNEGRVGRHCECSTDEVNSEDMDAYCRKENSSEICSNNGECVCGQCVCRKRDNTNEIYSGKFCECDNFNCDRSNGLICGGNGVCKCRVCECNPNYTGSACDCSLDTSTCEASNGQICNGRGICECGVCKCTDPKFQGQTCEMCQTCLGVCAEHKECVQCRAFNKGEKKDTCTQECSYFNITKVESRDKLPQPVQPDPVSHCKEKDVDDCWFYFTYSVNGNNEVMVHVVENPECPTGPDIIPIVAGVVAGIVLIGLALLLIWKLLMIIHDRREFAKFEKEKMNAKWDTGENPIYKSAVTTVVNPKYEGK
Sequence of Integrin beta-1 (Homo sapiens) + Integrin alpha-4 (Homo sapiens) (P13612 whole entry, looked up): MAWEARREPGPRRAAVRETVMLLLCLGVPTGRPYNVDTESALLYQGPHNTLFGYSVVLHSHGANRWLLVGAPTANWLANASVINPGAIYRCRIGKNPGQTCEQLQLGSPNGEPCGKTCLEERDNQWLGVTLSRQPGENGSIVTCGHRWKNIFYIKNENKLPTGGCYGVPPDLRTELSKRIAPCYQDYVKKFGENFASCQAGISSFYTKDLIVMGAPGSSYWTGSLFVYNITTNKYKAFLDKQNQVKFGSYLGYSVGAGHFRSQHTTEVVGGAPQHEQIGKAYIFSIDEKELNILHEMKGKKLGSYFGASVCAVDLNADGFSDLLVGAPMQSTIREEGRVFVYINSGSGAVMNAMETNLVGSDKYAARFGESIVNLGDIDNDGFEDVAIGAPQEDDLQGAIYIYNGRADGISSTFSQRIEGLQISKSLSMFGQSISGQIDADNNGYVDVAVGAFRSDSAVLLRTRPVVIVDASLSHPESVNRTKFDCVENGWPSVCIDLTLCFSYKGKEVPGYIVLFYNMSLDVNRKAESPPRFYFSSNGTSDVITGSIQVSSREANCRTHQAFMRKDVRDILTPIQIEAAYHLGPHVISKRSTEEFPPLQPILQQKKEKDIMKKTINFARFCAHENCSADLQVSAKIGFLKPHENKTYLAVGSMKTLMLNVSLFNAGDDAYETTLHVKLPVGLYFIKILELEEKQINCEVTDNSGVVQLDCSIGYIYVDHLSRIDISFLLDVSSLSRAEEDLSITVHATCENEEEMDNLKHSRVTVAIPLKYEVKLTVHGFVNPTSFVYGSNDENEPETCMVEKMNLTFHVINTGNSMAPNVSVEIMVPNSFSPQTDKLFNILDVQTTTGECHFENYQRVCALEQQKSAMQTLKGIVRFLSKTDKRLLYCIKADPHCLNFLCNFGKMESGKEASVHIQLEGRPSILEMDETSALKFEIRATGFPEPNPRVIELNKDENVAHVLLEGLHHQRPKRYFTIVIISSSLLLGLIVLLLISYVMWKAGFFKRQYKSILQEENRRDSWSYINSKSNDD
Assay [8] can be described thus: calorie-restriction mimetic ROS inhibitors, yeast – validation compound set, pilot screen (AID 2706;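 active = superoxide response below 65% of plate, a cut near 3 SD across the whole screen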;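 also: yeast exposed to compound for one week at 30 degrees C before staining; 100% = mean of all compound wells on the same plate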). Conditions: S. cerevisiae aging, superoxide DHE fluorescence; at 10 µM; stronger effect = lower value.
Assay [9] addresses Beta-adrenergic receptor kinase 1 (Homo sapiens) (UniProt P25098). The assay is described as follows: GRK2 binders displacing RNA aptamer, biochemical, validation, human GRK2, bead flow cytometry (AID 488806;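 active = aptamer binding inhibition above 30%, about 3 SD of noise from non-fluorescent compounds; inactive = inhibition at or below 30%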). Particulars: bead-bound GRK2, FAM-aptamer displacement, at 10 µM, stronger effect = higher value.
Assay [10] addresses AP-2 complex subunit beta (Homo sapiens) (UniProt P63010). The assay is described as follows: beta-arrestin/AP2 interaction blockers – biochemical, validation set, GST-AP2 beads, flow cytometry, pilot screen (AID 504541;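 active = inhibition above 54%, about 3 SD of non-fluorescent compounds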;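 also: AP2 carries R879A mutation and is captured from E. coli lysate; bead-bound FITC arrestin peptide fluorescence measuring arrestin peptide binding to AP2; 0% = DMSO wells and 100% = excess unlabeled arrestin peptide control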). Conditions: FITC arrestin peptide, at 10 µM, stronger effect = higher value.
Assay [11] is described as follows: cytosolic pH regulators acting via V-ATPase – S. cerevisiae, pHLuorin, HTS validation (AID 504600; in the data active = response above about 15%;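 also: plate controls were DMSO for no effect and reference compound for full effect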). Conditions: V-ATPase proton transport, at 10 µM, stronger effect = higher value.
For assay [12], the system named is anti-desmoglein-3 scFv antibody binding to human DSG3. The assay is described as follows: blockers of pathogenic pemphigus antibody–desmoglein-3 binding – biochemical, validation compound set, bead-based, flow cytometry, pilot screen (AID 588368;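 active = binding below the plate cutoff, the plate median minus 3 SD, with a reading above zero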;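 also: signal is the median channel fluorescence of bead-bound GFP antibody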). Conditions: Protein G beads, DSG3-Fc, scFv-GFP binding, at 10 µM, stronger effect = lower value.
Assay [13] deals with Botulinum neurotoxin type F light chain protease (Clostridium botulinum). Description: Clostridium botulinum type F light chain protease inhibitors, microsphere substrate cleavage, validation (AID 588459). Particulars: multiplex microsphere protease substrate cleavage assay, flow cytometry; at 10 µM; stronger effect = higher value.
For assay [14], the target named is Botulinum neurotoxin type A (Clostridium botulinum) (UniProt P0DPI0). The assay is described as follows: BoNT/A light chain protease inhibitors, biochemical, multiplex microsphere flow cytometry, validation set (AID 588460). Particulars: at 10 µM, stronger effect = higher value.
Sequence of Botulinum neurotoxin type A (Clostridium botulinum) (P0DPI0 whole entry, looked up): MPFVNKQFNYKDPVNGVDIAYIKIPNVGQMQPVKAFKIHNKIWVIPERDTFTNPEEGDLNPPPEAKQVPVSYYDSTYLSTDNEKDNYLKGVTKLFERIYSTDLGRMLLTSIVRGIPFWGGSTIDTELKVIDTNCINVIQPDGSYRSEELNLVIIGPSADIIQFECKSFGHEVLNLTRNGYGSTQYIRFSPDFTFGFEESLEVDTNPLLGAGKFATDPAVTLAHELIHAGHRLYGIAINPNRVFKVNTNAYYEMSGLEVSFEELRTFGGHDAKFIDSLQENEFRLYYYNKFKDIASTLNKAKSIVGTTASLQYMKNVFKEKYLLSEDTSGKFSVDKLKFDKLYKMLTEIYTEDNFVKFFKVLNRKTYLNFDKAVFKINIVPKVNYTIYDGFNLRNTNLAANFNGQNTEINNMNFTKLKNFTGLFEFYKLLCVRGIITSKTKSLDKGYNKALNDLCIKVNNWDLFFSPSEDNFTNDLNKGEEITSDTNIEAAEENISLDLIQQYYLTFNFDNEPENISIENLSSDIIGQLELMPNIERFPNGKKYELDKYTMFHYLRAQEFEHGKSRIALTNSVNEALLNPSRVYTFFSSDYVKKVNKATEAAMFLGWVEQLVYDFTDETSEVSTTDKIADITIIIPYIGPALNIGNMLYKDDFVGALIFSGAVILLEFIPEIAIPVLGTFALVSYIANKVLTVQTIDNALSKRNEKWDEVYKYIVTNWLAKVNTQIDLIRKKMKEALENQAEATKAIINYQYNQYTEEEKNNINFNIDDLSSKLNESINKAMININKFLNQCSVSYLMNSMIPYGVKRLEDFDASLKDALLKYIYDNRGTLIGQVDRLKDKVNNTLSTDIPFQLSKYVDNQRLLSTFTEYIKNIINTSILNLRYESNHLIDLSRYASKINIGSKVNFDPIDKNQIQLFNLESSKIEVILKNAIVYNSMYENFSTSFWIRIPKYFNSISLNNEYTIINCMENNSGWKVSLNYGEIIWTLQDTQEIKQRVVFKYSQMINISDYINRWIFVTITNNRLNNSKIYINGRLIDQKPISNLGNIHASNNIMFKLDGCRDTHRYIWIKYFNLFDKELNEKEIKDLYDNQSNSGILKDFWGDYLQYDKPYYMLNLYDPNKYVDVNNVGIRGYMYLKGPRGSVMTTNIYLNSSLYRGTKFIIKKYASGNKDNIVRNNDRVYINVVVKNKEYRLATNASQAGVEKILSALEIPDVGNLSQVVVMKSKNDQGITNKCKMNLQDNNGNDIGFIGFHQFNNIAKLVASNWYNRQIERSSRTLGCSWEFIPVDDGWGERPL
Assay [15] deals with Lethal factor (Bacillus anthracis) (UniProt P15917). The assay is described as follows: Bacillus anthracis lethal factor inhibition, microsphere flow cytometry protease assay, validation at 10 µM (AID 588461). Particulars: multiplex microsphere protease cleavage assay, stronger effect = higher value.
Assay [16] can be described thus: Nile Red efflux blockade in pump-expressing yeast – validation compound set, multiplex, phenotypic, pilot screen (AID 588506;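 active = efflux inhibition above 0.42, the validation set average plus 4 SD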;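 also: Nile Red retained in cells so higher fluorescence means more efflux inhibition; 0 = negative control wells and 1 = enniatin B 25 µM full block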). Particulars: S. cerevisiae pump-expressing triplex, Nile Red efflux flow cytometry; at 10 µM; stronger effect = higher value.
The target of assay [17] is ATP-binding cassette sub-family B member 6 (Homo sapiens) (UniProt Q9NP58). Description: blockers of ABCB6-driven porphyrin uptake – K562-ABCB6 cells, flow cytometry, validation set, pilot screen (AID 588550;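 active = inhibition above the screen-wide mean plus 3 SD, about 51%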;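 also: 0% = DMSO wells and 100% = benzethonium chloride 70 µM positive control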). Particulars: K562-ABCB6 porphyrin accumulation, 1 h, at 10 µM, stronger effect = higher value.
Sequence of ATP-binding cassette sub-family B member 6 (Homo sapiens) (Q9NP58 whole entry, looked up): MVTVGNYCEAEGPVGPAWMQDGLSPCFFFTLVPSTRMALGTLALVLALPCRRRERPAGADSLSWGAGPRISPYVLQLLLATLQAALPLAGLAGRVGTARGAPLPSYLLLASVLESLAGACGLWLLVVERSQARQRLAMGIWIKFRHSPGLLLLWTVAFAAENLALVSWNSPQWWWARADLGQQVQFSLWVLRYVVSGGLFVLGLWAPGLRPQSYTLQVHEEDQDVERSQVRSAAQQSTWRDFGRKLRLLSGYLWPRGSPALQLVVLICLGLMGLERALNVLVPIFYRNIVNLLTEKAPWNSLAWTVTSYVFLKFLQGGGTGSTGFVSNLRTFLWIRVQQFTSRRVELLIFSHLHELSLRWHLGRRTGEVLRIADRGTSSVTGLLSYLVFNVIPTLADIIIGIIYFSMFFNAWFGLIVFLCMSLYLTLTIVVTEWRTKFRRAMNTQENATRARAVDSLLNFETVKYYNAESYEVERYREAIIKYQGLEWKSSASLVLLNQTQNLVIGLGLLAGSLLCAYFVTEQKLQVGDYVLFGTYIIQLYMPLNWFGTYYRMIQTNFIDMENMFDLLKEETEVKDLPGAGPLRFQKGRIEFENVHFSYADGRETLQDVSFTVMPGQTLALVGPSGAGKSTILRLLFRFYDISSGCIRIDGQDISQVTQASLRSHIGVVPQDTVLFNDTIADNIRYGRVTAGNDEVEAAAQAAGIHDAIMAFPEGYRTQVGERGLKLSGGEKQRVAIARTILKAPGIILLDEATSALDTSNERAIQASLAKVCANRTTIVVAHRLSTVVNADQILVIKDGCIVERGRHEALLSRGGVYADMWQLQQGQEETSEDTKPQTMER
Assay [18] can be described thus: AML differentiation inducers, ER-HoxA9 marrow cells – cell-based, GFP/MAC1 double positive, flow cytometry, validation set, primary screen (AID 588685;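 active = differentiation response of at least 50%, scaled between solvent and reference control, from cells with both markers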;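 also: compound exposure lasts four days before antibody staining and flow analysis; 0% = DMSO wells and 100% = 5 µM fulvestrant positive control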). Conditions: stronger effect = higher value.
For assay [19], the target named is Beta-2 adrenergic receptor (Homo sapiens) (UniProt P07550). The assay is described as follows: agonist-induced loss of surface beta2AR – cell-based, FAP fluorogen, flow cytometry, validation set, pilot screen (AID 504459;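 active = percent response above 42, roughly 3 SD of non-fluorescent test compounds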;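 also: agonist-driven loss of surface beta2AR via internalization measured by FAP dye flow cytometry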). Conditions: Am2.2-beta2AR cells, at 10 µM, stronger effect = higher value.

The structures appear in SMILES notation. Results filed as inconclusive are left out. Calls of active or inactive are those of the source. Unless noted, no rule for the calls is given here.

Sequence of AP-2 complex subunit beta (Homo sapiens) (P63010 whole entry, looked up, one chain of several): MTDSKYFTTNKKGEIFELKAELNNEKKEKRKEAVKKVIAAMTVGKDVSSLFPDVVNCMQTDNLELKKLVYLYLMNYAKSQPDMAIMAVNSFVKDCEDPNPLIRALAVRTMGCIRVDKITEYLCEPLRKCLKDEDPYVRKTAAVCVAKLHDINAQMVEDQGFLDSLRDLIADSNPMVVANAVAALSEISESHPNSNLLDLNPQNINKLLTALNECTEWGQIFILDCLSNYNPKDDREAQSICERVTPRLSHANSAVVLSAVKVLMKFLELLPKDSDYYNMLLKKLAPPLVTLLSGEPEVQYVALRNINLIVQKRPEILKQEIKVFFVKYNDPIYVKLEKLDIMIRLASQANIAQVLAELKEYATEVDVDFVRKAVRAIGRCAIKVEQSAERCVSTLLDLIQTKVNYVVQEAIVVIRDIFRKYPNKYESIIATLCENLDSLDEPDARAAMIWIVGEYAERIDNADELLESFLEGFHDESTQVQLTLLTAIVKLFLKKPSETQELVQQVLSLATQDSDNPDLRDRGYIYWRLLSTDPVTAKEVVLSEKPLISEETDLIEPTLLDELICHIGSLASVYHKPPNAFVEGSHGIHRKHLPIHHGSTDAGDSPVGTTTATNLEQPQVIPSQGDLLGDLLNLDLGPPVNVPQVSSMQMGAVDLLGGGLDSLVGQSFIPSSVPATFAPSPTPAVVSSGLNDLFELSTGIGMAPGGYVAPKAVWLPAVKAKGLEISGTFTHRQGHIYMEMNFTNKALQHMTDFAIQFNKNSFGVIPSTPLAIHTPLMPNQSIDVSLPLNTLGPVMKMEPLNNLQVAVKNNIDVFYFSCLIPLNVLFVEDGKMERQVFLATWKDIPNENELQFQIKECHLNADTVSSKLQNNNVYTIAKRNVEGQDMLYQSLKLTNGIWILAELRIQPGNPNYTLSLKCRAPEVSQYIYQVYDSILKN

As to `Cc1ccc(/C=C2/C(=O)NC(=O)N(C)C2=O)cc1`, the percent of DMSO control GFP in assay [1] was 97.4% (inactive). Moreover, the GFP response vs DMSO in assay [2] was 96.9% (inactive); in assay [4] it was 97.4% (inactive). In assay [3], the percent response of DMSO control is 95.9% (inactive). Moreover, the GFP response, % of DMSO in assay [5] was 93.6% (inactive). In [6], this compound returned a double positive events of 53.7%. The vesicle binding response in [6] was 135% (inactive). The inhibition in assay [7] was 20.3% (inactive); in [10], -0.14% (inactive); in assay [13], 0.6% (inactive); in assay [14], 1.8% (inactive); in assay [15] it was 6.7% (inactive); in assay [17] it was 6% (inactive). Besides, the superoxide response (% of plate) in assay [8] was 101% (inactive). In assay [9], the aptamer binding inhibition is 5% (inactive). The response in assay [11] was -4.11% (inactive). In assay [12], the binding (% of control) was 97.8% (inactive). Also, the efflux inhibition (fraction of control) in [16] is 0.22 (inactive). In addition, the differentiation response in assay [18] was -0.2% (inactive).
Turning to `COc1ccc(C(=O)N2CCCC2=O)cc1`, in assay [1], the percent of DMSO control GFP was 104% (inactive). Further, the GFP response vs DMSO in [2] is 107% (inactive); in assay [4] it was 130% (inactive). In addition, in assay [3], the percent response of DMSO control is 105% (inactive). For the same compound, the GFP response, % of DMSO in [5] is 117% (inactive). Besides, the double positive events in assay [6] is 61.6%. The vesicle binding response in [6] is 241% (inactive). The inhibition in assay [7] was -6.23% (inactive); in assay [10] it was 61% (active); in assay [17] it was 4% (inactive). For the same compound, in assay [8], the superoxide response (% of plate) was 94.5% (inactive). The aptamer binding inhibition in [9] is -4% (inactive). Besides, the response in [19] was -0.27% (inactive); in [11], 2.82% (inactive). The binding (% of control) in assay [12] is 100% (inactive). Also, the efflux inhibition (fraction of control) in [16] was -0.04 (inactive). The differentiation response in assay [18] is 3.88% (inactive).
In the case of `COC1=CC(=O)OC(/C=C/c2ccccc2)C1` (centres undefined), the percent of DMSO control GFP in assay [1] was 102% (inactive). For the same compound, the results for the GFP response vs DMSO in [2] and in assay [4] were 105% (inactive) and 104% (inactive), respectively. Besides, in assay [3], the percent response of DMSO control was 105% (inactive). For the same compound, the GFP response, % of DMSO in assay [5] was 103% (inactive). This compound also had a double positive events in assay [6] of 56.3%. Moreover, the vesicle binding response in assay [6] is 194% (inactive). Also, the inhibition was 13.8% (inactive) in [7]; 47% (inactive) in [10]; 3.9% (inactive) in assay [13]; 1.1% (inactive) in assay [14]; 5.6% (inactive) in assay [15]; 4% (inactive) in [17]. Besides, the superoxide response (% of plate) in [8] was 101% (inactive). For the same compound, the aptamer binding inhibition in assay [9] is -1% (inactive). The response in [11] was -10.4% (inactive). In addition, in [12], the binding (% of control) is 106% (inactive). The efflux inhibition (fraction of control) in assay [16] is 0.06 (inactive). Also, the differentiation response in [18] is 22.4% (inactive).
For `Cc1cc(Cl)ccc1OC(C)C(=O)O` (centres undefined), in assay [1], the percent of DMSO control GFP was 97.9% (inactive). The GFP response vs DMSO in [2] was 108% (inactive); in assay [4], 74.8% (inactive). The percent response of DMSO control in assay [3] is 111% (inactive). Besides, the GFP response, % of DMSO in assay [5] was 87.3% (inactive). This compound yielded a double positive events in assay [6] of 58.2%. Besides, the vesicle binding response in [6] was 208% (inactive). Further, the inhibition in [7] was -6.15% (inactive); in assay [10] it was 0.4% (inactive); in assay [13], 3.9% (inactive); in [14] it was 0.5% (inactive); in assay [17], 9% (inactive). Moreover, the superoxide response (% of plate) in [8] was 135% (inactive). The aptamer binding inhibition in assay [9] is -5% (inactive). For the same compound, the response is -8.83% (inactive) in assay [19] and 3.15% (inactive) in [11]. Besides, the binding (% of control) in assay [12] is 105% (inactive). Moreover, in assay [16], the efflux inhibition (fraction of control) is 0.37 (inactive). For the same compound, the differentiation response in assay [18] was 7.37% (inactive).
